PubChem BioAssay AID1159580 (chemical genetic matrix, 2015)
Among all 5,500 compounds or so, about 2,000 (36%) were called active. Inconclusive results (about 18%) are left out. Rule as the data show it: active = normalized growth mostly below about 0.91 (no sharp cut-off); inconclusive = no clear call, values can overlap the other calls; inactive = mostly above about 0.92. The list shows a part of the results.

Experiment: chemical genetic growth profiling, strain panel (AID 1159580);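 also: tested at 20 µM; growth read once vehicle control cultures reached saturation at 30 °C; 1 = growth at the plate median or of vehicle wells; lower values mean less growth of the strain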
Conditions: S. cerevisiae deletion strains, growth OD

Measured: normalized growth

O=C(O)COc1ccc(Cl)cc1Cl
inactive: locus YAL013W, strain DEP1, stronger effect = lower value 1.01 | locus YAL021C, strain ccr4, stronger effect = lower value 0.997 | locus YAL026C, strain drs2, stronger effect = lower value 1.01 | locus YAL030W, strain snc1, stronger effect = lower value 0.988 | locus YBL061C, strain skt5, stronger effect = lower value 0.997 | locus YBR009C, strain hhf1, stronger effect = lower value 0.992 | locus YBR021W, strain FUR4, stronger effect = lower value 1 | locus YBR023C, strain chs3, stronger effect = lower value 0.992 | locus YBR171W, strain sec66, stronger effect = lower value 1 | locus YBR229C, strain ROT2, stronger effect = lower value 0.999 | locus YBR231C, strain swc5, stronger effect = lower value 0.989 | locus YBR279W, strain paf1, stronger effect = lower value 0.992 | locus YCL011C, strain gbp2, stronger effect = lower value 1 | locus YCL016C, strain dcc1, stronger effect = lower value 0.994 | locus YCL029C, strain bik1, stronger effect = lower value 1.03 | locus YCL061C, strain MRC1, stronger effect = lower value 0.995 | locus YCL069W, strain vba3, stronger effect = lower value 1 | locus YCR088W, strain abp1, stronger effect = lower value 1 | locus YDL005C, strain med2, stronger effect = lower value 0.992 | locus YDL035C, strain GPR1, stronger effect = lower value 1.03 | locus YDL040C, strain nat1, stronger effect = lower value 0.996 | locus YDL074C, strain BRE1, stronger effect = lower value 1.05 | locus YDL101C, strain DUN1, stronger effect = lower value 0.999 | locus YDL134C, strain PPH21, stronger effect = lower value 1.02 | locus YDL185W, strain tfp1, stronger effect = lower value 1.02 | locus YDL192W, strain arf1, stronger effect = lower value 1.02 | locus YDR001C, strain nth1, stronger effect = lower value 1 | locus YDR069C, strain doa4, stronger effect = lower value 0.986 | locus YDR101C, strain arx1, stronger effect = lower value 1.02 | locus YDR137W, strain rgp1, stronger effect = lower value 1.01 | locus YDR150W, strain NUM1, stronger effect = lower value 1.01 | locus YDR159W, strain sac3, stronger effect = lower value 0.982 | locus YDR162C, strain NBP2, stronger effect = lower value 1.01 | locus YDR195W, strain ref2 0.968 | locus YDR297W, strain sur2, stronger effect = lower value 1.01 | locus YDR318W, strain mcm21, stronger effect = lower value 1.03 | locus YDR334W, strain swr1, stronger effect = lower value 1 | locus YDR335W, strain msn5, stronger effect = lower value 0.998 | locus YDR388W, stronger effect = lower value 1.02 | locus YDR392W, strain spt3, stronger effect = lower value 1 | locus YDR502C, strain sam2, stronger effect = lower value 1.02 | locus YEL003W, strain gim4, stronger effect = lower value 0.995 | locus YEL037C, strain rad23, stronger effect = lower value 1.01 | locus YEL061C, strain CIN8 (second series), stronger effect = lower value 0.989 | locus YEL061C, strain CIN8, stronger effect = lower value 1 | locus YER015W, strain faa2, stronger effect = lower value 0.997 | locus YER016W, strain bim1, stronger effect = lower value 1 | locus YER110C, stronger effect = lower value 1.02 | locus YER111C, strain swi4, stronger effect = lower value 0.977 | locus YER155C, strain BEM2 (second series), stronger effect = lower value 1.01 | locus YER155C, strain BEM2, stronger effect = lower value 1.01 | locus YER167W, strain BCK2, stronger effect = lower value 1.02 | locus YFR010W, strain ubp6, stronger effect = lower value 0.998 | locus YGL078C, strain dbp3, stronger effect = lower value 1.02 | locus YGL086W, strain mad1, stronger effect = lower value 1.01 | locus YGL167C, strain pmr1, stronger effect = lower value 1 | locus YGL173C, strain kem1, stronger effect = lower value 0.984 | locus YGL227W, strain vid30, stronger effect = lower value 0.987 | locus YGL240W, strain doc1, stronger effect = lower value 0.982 | locus YGL248W, strain PDE1, stronger effect = lower value 1.03 | locus YGL253W, strain hxk2, stronger effect = lower value 0.995 | locus YGR078C, strain PAC10, stronger effect = lower value 1.02 | locus YGR135W, strain pre9, stronger effect = lower value 1.02 | locus YGR229C, strain SMI1, stronger effect = lower value 1.04 | locus YGR252W, strain gcn5, stronger effect = lower value 1.03 | locus YHR013C, strain ard1, stronger effect = lower value 0.995 | locus YHR027C, strain rpn1, stronger effect = lower value 0.994 | locus YHR030C, strain SLT2, stronger effect = lower value 0.999 | locus YHR079C, strain IRE1 (second series), stronger effect = lower value 1.03 | locus YHR094C, strain hxt1, stronger effect = lower value 1.01 | locus YHR129C, strain ARP1, stronger effect = lower value 1 | locus YHR142W, strain chs7, stronger effect = lower value 1.01 | locus YHR200W, strain rpn10, stronger effect = lower value 1.01 | locus YIL066C, strain RNR3, stronger effect = lower value 1.02 | locus YIL073C, strain SPO22, stronger effect = lower value 1.1 | locus YIL125W, strain kgd1, stronger effect = lower value 1.03 | locus YIR030C, strain dcg1, stronger effect = lower value 1.02 | locus YJL092W, strain hpr5, stronger effect = lower value 0.987 | locus YJL095W, strain BCK1 (second series), stronger effect = lower value 0.987 | locus YJL095W, strain BCK1, stronger effect = lower value 1.02 | locus YJL115W, strain asf1, stronger effect = lower value 1 | locus YJL129C, strain trk1, stronger effect = lower value 1.02 | locus YJL134W, strain LCB3, stronger effect = lower value 1 | locus YJL154C, strain vps35, stronger effect = lower value 1 | locus YJL164C, strain tpk1, stronger effect = lower value 1 | locus YJL166W, strain qcr8, stronger effect = lower value 0.992 | locus YJL168C, strain set2, stronger effect = lower value 1.02 | locus YJL187C, strain SWE1 (second series), stronger effect = lower value 1.01 | locus YJL187C, strain SWE1, stronger effect = lower value 1
